# Inconclusive results are not listed. A call without a number means that no potency is given here. Calls of active or inactive are those of the source. Calls follow the shape of the dose curve; as a rule, active = well fitted cell-killing curve with a large enough effect in the repeat runs; inconclusive = weak or mixed curves; inactive = flat fitted curve, though single readings scatter.
# Assay: qHTS assay to identify small molecule antagonists of the estrogen related receptor (ERR) signaling pathway - cell viability counter screen (AID 1224818)
# Details: ERR reporter cell line viability counter screen; series mostly up to 46.1 µM
# Source text: National Center for Advancing Translational Sciences [NCATS]
# NIH Chemical Genomics Center [NCGC]
# U.S. Environmental Protection Agency [EPA]
# National Institutes of Environmental Health Sciences [NIEHS]
# National Toxicology Program [NTP]
# U.S. Food and Drug Administration [FDA]
# Estrogen related receptors (ERRs), the first orphan nuclear receptors discovered, play an important role in the control of cellular energy metabolism. ERRs are required for high-energy production in response to the environmental challenges. ERR-alpha was also identified as an adverse marker for breast cancer progression; ERR-alpha-positive tumors have a poor prognosis. To screen and to identify environmental compounds that perturb the ERR signaling pathways could provide valuable information for potential therapeutic or preventive measures in the treatment of metabolic disease. To differentiate true ERR antagonists or agonist from cytotoxic substances, the assay is multiplexed with cell viability assay.
# Tox21 Assay Protocol Summary:
# The ERR cells were dispensed at 2,000 cells/5 ul/well in 1536-well white plates using a Multidrop dispenser. After the assay plates were incubated at a 37 C/5% CO2 incubator for 6 hours, 23 nL of compounds dissolved in DMSO, positive and negative controls or DMSO only was transferred to the assay plate by a pin tool. The plates were incubated at 37 C for 17.5 hours. 1 ul/well of CellTiter-Fluor reagent was added into the assay plates using a Flying Reagent Dispenser. After 30 min incubation at 37 C/5% CO2, the fluorescence intensity in the plates was measured using a ViewLux plate reader.
# Potency is read from the fitted curve at half-maximal effect.
row,SMILES,Potency
1,COC(=O)C(C)(N)Cc1ccc(O)cc1 (stereo not given),inactive
2,Cn1c(=O)c2[nH]c(-c3ccccc3)nc2n(C)c1=O,inactive
3,CC1CNCCN1S(=O)(=O)c1cccc2cnccc12 (stereo not given),inactive
4,Nc1nc(OCc2ccccc2)c2[nH]cnc2n1,inactive
5,Nc1ncnc2c1ncn2C1CCCC1,inactive
6,CN1CCC2(CCN3CCc4c(oc5ccccc45)C3C2)N(C)C1=O (stereo not given),inactive
7,CCOC(=O)[C@H](CCc1ccccc1)N[C@@H](C)C(=O)N1[C@H](C(=O)O)C[C@H]2CCCC[C@@H]21,inactive
8,CN[C@H](CC(C)C)C(=O)N[C@H]1C(=O)N[C@@H](CC(N)=O)C(=O)N[C@H]2C(=O)N[C@H]3C(=O)N[C@H](C(=O)N[C@H](C(=O)O)c4cc(O)cc(O)c4-c4cc3ccc4O)[C@H](O)c3ccc(c(Cl)c3)Oc3cc2cc(c3O[C@@H]2O[C@H](CO)[C@@H](O)[C@H](O)[C@H]2O[C@H]2C[C@](C)(N)[C@H](O)[C@H](C)O2)Oc2ccc(cc2Cl)[C@H]1O,inactive
9,CN(C)CCC(c1ccc(Br)cc1)c1ccccn1 (stereo not given),inactive
10,COC(=O)C1=CO[C@@H](O)[C@@H]2C(CO)=CC[C@H]12,inactive
11,NC(=O)c1ccc2[nH]ccc2c1,inactive
12,O=Nc1c(-c2c(O)[nH]c3cc(Br)ccc23)[nH]c2ccccc12,16.2 µM (active)
13,CN1CCc2cc(Cl)c(O)cc2[C@@H](c2ccccc2)C1,inactive
14,CCCCCC(O)CCCC(=O)O (stereo not given),inactive
15,N#CC(=C(\N)Sc1ccccc1N)/C(C#N)=C(/N)Sc1ccccc1N,inactive
16,COC1(C2=NCCN2)COc2ccccc2O1 (stereo not given),inactive
17,NC1C=CC=C(C(=O)O)C1 (stereo not given),inactive
18,NC(=Nc1ccccc1)NC(=O)c1nc(Cl)c(N)nc1N,inactive
19,O=C(O)CC1CCCc2ccccc2C1O (stereo not given),inactive
20,CSc1nc(N)c2ncn([C@@H]3O[C@H](COP(=O)(O)OP(=O)(O)O)C(O)[C@H]3O)c2n1 (stereo not given in full),inactive

row,SMILES,Potency
1,CC1=C(C(=O)O)N2C(=O)[C@@H](NC(=O)C(N)C3=CCC=CC3)[C@H]2SC1 (stereo not given in full),inactive
2,O=C(O)CCCC[C@@H]1CCSS1,inactive
3,CC(N)=NCCCC[C@@H](N)C(=O)O,inactive
4,Nc1nc2c(nc(Br)n2C2OC3COP(=O)(O)O[C@@H]3C2O)c(=O)[nH]1 (stereo not given in full),inactive
5,Oc1ccc(C2CNCc3sccc32)cc1O (stereo not given),inactive
6,C=C/C(C)=C/[C@@]1(C)SC(=O)C(C)=C1O,inactive
7,CCOC(=O)C1=C(O)C(=O)N(Cc2ccccc2)C1,inactive
8,CCNc1nc2c(ncn2[C@H]2C[C@H](O)[C@@H](CO)O2)c(=O)[nH]1,inactive
9,CN(C)C(=O)[C@H](O)[C@H](Cc1ccccc1)NC(=O)c1cc2cc(Cl)ccc2[nH]1,inactive
10,O=C(Nc1ccncc1)c1cc([N+](=O)[O-])ccc1Cl,inactive
11,Brc1c(Br)c(Br)c2[nH]cnc2c1Br,inactive
12,NC(C(=O)N[C@@H]1C(=O)N2C(C(=O)O)=C(Cl)CS[C@H]12)c1ccccc1 (stereo not given in full),inactive
13,CC(C)C[C@H](NC(=O)C1OC1C(=O)O)C(=O)NCCCCN=C(N)N (stereo not given in full),inactive
14,CCN(CC)CCOC(=O)c1cc(Cl)c(N)cc1OC,inactive
15,OCC1NCC(O)C(O)C1O (stereo not given),inactive
16,Cc1nn(-c2ccccc2)c(C)c1/C=N/N1CCN(Cc2ccccc2)CC1,inactive
17,O=c1onc2n1-c1cc(Br)ccc1OC2,inactive
18,C[C@H](Cc1ccccc1)Nc1ncnc2c1ncn2[C@@H]1O[C@H](CO)C(O)[C@H]1O (stereo not given in full),inactive
19,CN1C2CCC1CC(OC(=O)C(O)c1ccccc1)C2 (stereo not given),inactive
20,COc1cc(OC)c(/C=C2/C(=O)Nc3ccccc32)c(OC)c1,11 µM (active)

# Reference: PubChem BioAssay (Tox21)
